In PubChem BioAssay AID1159580 (chemical genetic matrix, 2015):
Several values for one entry are separate records, joined by “and”; a condition that tells them apart may be missing. Equal entries are not always repeated. About 2,000 (36%) of roughly 5,500 compounds were called active. Not shown: some 18% with an inconclusive outcome. The list shows a part of the results. Values without a mark were called inactive. Rule as the data show it: active = normalized growth mostly below about 0.91 (no sharp cut-off); inconclusive = no clear call, values can overlap the other calls; inactive = mostly above about 0.92.

Test: chemical genetic growth profiling, strain panel (AID 1159580);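 also: tested at 20 µM; growth read once vehicle control cultures reached saturation at 30 °C; 1 = growth at the plate median or of vehicle wells; lower values mean less growth of the strain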
Conditions: S. cerevisiae deletion strains, growth OD

C[C@@H]1O[C@@H](OC[C@H]2OC(Oc3c(-c4ccc(O)c(O)c4)oc4cc(O)cc(O)c4c3=O)[C@H](O)[C@@H](O)[C@@H]2O)[C@H](O)[C@H](O)[C@H]1O (stereo not given in full)
normalized growth (locus YAL013W, strain DEP1, hits give low values): 0.995
normalized growth (locus YAL021C, strain ccr4, hits give low values): 0.964
normalized growth (locus YAL026C, strain drs2, hits give low values): 0.993
normalized growth (locus YAL030W, strain snc1, hits give low values): 0.998
normalized growth (locus YBL061C, strain skt5, hits give low values): 1.01
normalized growth (locus YBR009C, strain hhf1, hits give low values): 0.994
normalized growth (locus YBR021W, strain FUR4, hits give low values): 1.03
normalized growth (locus YBR023C, strain chs3, hits give low values): 1
normalized growth (locus YBR171W, strain sec66, hits give low values): 1
normalized growth (locus YBR229C, strain ROT2, hits give low values): 1.01
normalized growth (locus YBR231C, strain swc5, hits give low values): 1
normalized growth (locus YBR279W, strain paf1, hits give low values): 0.996
normalized growth (locus YCL011C, strain gbp2, hits give low values): 0.98
normalized growth (locus YCL016C, strain dcc1, hits give low values): 0.982
normalized growth (locus YCL029C, strain bik1, hits give low values): 0.988
normalized growth (locus YCL061C, strain MRC1, hits give low values): 1.01
normalized growth (locus YCL069W, strain vba3, hits give low values): 1.01
normalized growth (locus YCR088W, strain abp1, hits give low values): 1.01
normalized growth (locus YDL005C, strain med2, hits give low values): 1
normalized growth (locus YDL035C, strain GPR1, hits give low values): 0.975
normalized growth (locus YDL040C, strain nat1, hits give low values): 1
normalized growth (locus YDL074C, strain BRE1, hits give low values): 0.949
normalized growth (locus YDL101C, strain DUN1, hits give low values): 1
normalized growth (locus YDL185W, strain tfp1, hits give low values): 0.941
normalized growth (locus YDL192W, strain arf1, hits give low values): 0.989
normalized growth (locus YDR001C, strain nth1, hits give low values): 0.986
normalized growth (locus YDR069C, strain doa4, hits give low values): 1
normalized growth (locus YDR101C, strain arx1, hits give low values): 0.983
normalized growth (locus YDR137W, strain rgp1, hits give low values): 0.974
normalized growth (locus YDR150W, strain NUM1, hits give low values): 0.996
normalized growth (locus YDR159W, strain sac3, hits give low values): 1.07
normalized growth (locus YDR162C, strain NBP2, hits give low values): 1.01
normalized growth (locus YDR195W, strain ref2): 1
normalized growth (locus YDR297W, strain sur2, hits give low values): 1.01
normalized growth (locus YDR318W, strain mcm21, hits give low values): 1
normalized growth (locus YDR334W, strain swr1, hits give low values): 1
normalized growth (locus YDR335W, strain msn5, hits give low values): 0.979
normalized growth (locus YDR388W, hits give low values): 1
normalized growth (locus YDR392W, strain spt3, hits give low values): 0.979
normalized growth (locus YDR502C, strain sam2, hits give low values): 1.01
normalized growth (locus YEL003W, strain gim4, hits give low values): 1.01
normalized growth (locus YEL037C, strain rad23, hits give low values): 1.01
normalized growth (locus YEL061C, strain CIN8 (second series), hits give low values): 1
normalized growth (locus YEL061C, strain CIN8, hits give low values): 1.01
normalized growth (locus YER015W, strain faa2, hits give low values): 0.973
normalized growth (locus YER016W, strain bim1, hits give low values): 1
normalized growth (locus YER110C, hits give low values): 0.985
normalized growth (locus YER111C, strain swi4, hits give low values): 0.994
normalized growth (locus YER155C, strain BEM2 (second series), hits give low values): 1.09
normalized growth (locus YER155C, strain BEM2, hits give low values): 1
normalized growth (locus YER167W, strain BCK2, hits give low values): 1.01
normalized growth (locus YFR010W, strain ubp6, hits give low values): 1
normalized growth (locus YGL078C, strain dbp3, hits give low values): 0.971
normalized growth (locus YGL086W, strain mad1, hits give low values): 0.997
normalized growth (locus YGL167C, strain pmr1, hits give low values): 0.975
normalized growth (locus YGL173C, strain kem1, hits give low values): 1.02
normalized growth (locus YGL227W, strain vid30, hits give low values): 1
normalized growth (locus YGL240W, strain doc1, hits give low values): 1.04
normalized growth (locus YGL248W, strain PDE1, hits give low values): 1.03
normalized growth (locus YGL253W, strain hxk2, hits give low values): 0.991
normalized growth (locus YGR078C, strain PAC10, hits give low values): 1.03
normalized growth (locus YGR135W, strain pre9, hits give low values): 1.03
normalized growth (locus YGR252W, strain gcn5, hits give low values): 1.09
normalized growth (locus YHR013C, strain ard1, hits give low values): 0.979
normalized growth (locus YHR027C, strain rpn1, hits give low values): 0.985
normalized growth (locus YHR030C, strain SLT2, hits give low values): 0.992 and 1.1
normalized growth (locus YHR079C, strain IRE1 (second series), hits give low values): 0.98
normalized growth (locus YHR079C, strain IRE1, hits give low values): 1.07
normalized growth (locus YHR094C, strain hxt1, hits give low values): 0.997
normalized growth (locus YHR129C, strain ARP1, hits give low values): 1.01
normalized growth (locus YHR142W, strain chs7, hits give low values): 0.969
normalized growth (locus YHR200W, strain rpn10, hits give low values): 1
normalized growth (locus YIL066C, strain RNR3, hits give low values): 1
normalized growth (locus YIL073C, strain SPO22, hits give low values): 0.99
normalized growth (locus YIL125W, strain kgd1, hits give low values): 0.994
normalized growth (locus YIR030C, strain dcg1, hits give low values): 0.997
normalized growth (locus YJL092W, strain hpr5, hits give low values): 1
normalized growth (locus YJL095W, strain BCK1 (second series), hits give low values): 1
normalized growth (locus YJL095W, strain BCK1, hits give low values): 1.07 and 1.06
normalized growth (locus YJL115W, strain asf1, hits give low values): 0.968
normalized growth (locus YJL129C, strain trk1, hits give low values): 0.987
normalized growth (locus YJL134W, strain LCB3, hits give low values): 0.997
normalized growth (locus YJL154C, strain vps35, hits give low values): 0.999
normalized growth (locus YJL164C, strain tpk1, hits give low values): 0.974
normalized growth (locus YJL166W, strain qcr8, hits give low values): 1.02
normalized growth (locus YJL168C, strain set2, hits give low values): 0.996
normalized growth (locus YJL187C, strain SWE1 (second series), hits give low values): 1.01
normalized growth (locus YJL187C, strain SWE1, hits give low values): 0.999
normalized growth (locus YJR043C, strain POL32, hits give low values): 1
normalized growth (locus YJR066W, strain TOR1, hits give low values): 1
normalized growth (locus YJR075W, strain HOC1, hits give low values): 1.02
normalized growth (locus YKL009W, strain mrt4, hits give low values): 1.11
normalized growth (locus YKL068W, hits give low values): 0.982
normalized growth (locus YKL085W, strain MDH1 (second series), hits give low values): 0.992
normalized growth (locus YKL085W, strain MDH1, hits give low values): 0.992
normalized growth (locus YKL160W, strain elf1, hits give low values): 0.976
normalized growth (locus YKR001C, strain vps1, hits give low values): 1.01
normalized growth (locus YKR026C, strain gcn3, hits give low values): 1
normalized growth (locus YKR091W, strain srl3, hits give low values): 0.996
normalized growth (locus YLL001W, strain dnm1, hits give low values): 0.942
normalized growth (locus YLL026W, hits give low values): 0.997
normalized growth (locus YLL041C, strain sdh2, hits give low values): 0.995
normalized growth (locus YLR027C, strain aat2, hits give low values): 1.01
normalized growth (locus YLR039C, strain RIC1, hits give low values): 0.979
normalized growth (locus YLR058C, strain SHM2, hits give low values): 1.03
normalized growth (locus YLR102C, strain apc9, hits give low values): 1
normalized growth (locus YLR113W, strain HOG1, hits give low values): 1.03
normalized growth (locus YLR221C, strain rsa3, hits give low values): 1.06
normalized growth (locus YLR258W, strain gsy2, hits give low values): 1.02
normalized growth (locus YLR262C, strain YPT6 (second series), hits give low values): 1.03
normalized growth (locus YLR262C, strain YPT6, hits give low values): 0.99
normalized growth (locus YLR268W, strain sec22, hits give low values): 0.977
normalized growth (locus YLR320W, strain mms22, hits give low values): 1.08
normalized growth (locus YLR330W, strain CHS5, hits give low values): 0.999
normalized growth (locus YLR342W, strain FKS1 (second series), hits give low values): 1
normalized growth (locus YLR342W, strain FKS1, hits give low values): 1.01
normalized growth (locus YLR357W, strain rsc2, hits give low values): 0.955
normalized growth (locus YLR370C, strain arc18, hits give low values): 1.01
normalized growth (locus YLR371W, strain rom2, hits give low values): 0.995
normalized growth (locus YLR384C, strain iki3, hits give low values): 0.993
normalized growth (locus YLR418C, strain cdc73, hits give low values): 1.03
normalized growth (locus YML016C, strain PPZ1, hits give low values): 1.01
normalized growth (locus YML032C, strain rad52, hits give low values): 1.03
normalized growth (locus YML120C, strain ndi1, hits give low values): 0.972
normalized growth (locus YML124C, strain tub3, hits give low values): 0.993
normalized growth (locus YMR058W, strain fet3, hits give low values): 0.881 (active)
normalized growth (locus YMR078C, strain ctf18, hits give low values): 0.999
normalized growth (locus YMR125W, strain sto1, hits give low values): 0.965
normalized growth (locus YMR129W, hits give low values): 1.01
normalized growth (locus YMR205C, strain PFK2, hits give low values): 1
normalized growth (locus YMR223W, strain ubp8, hits give low values): 1.01
normalized growth (locus YMR231W, strain pep5, hits give low values): 1
normalized growth (locus YMR307W, strain GAS1, hits give low values): 1.03
normalized growth (locus YNL067W, strain RPL9B, hits give low values): 1.01
normalized growth (locus YNL071W, strain lat1, hits give low values): 1.02
normalized growth (locus YNL183C, strain NPR1, hits give low values): 0.999
normalized growth (locus YNL209W, strain ssb2, hits give low values): 0.939
normalized growth (locus YNL233W, strain BNI4, hits give low values): 1.02
normalized growth (locus YNL248C, strain rpa49, hits give low values): 1.01
normalized growth (locus YNL250W, strain rad50, hits give low values): 0.963
normalized growth (locus YNL271C, strain bni1, hits give low values): 0.987
normalized growth (locus YNL298W, strain CLA4, hits give low values): 0.982
normalized growth (locus YNL307C, strain MCK1, hits give low values): 0.987
normalized growth (locus YNL322C, strain KRE1 (second series), hits give low values): 0.997
normalized growth (locus YNL322C, strain KRE1, hits give low values): 1.01
normalized growth (locus YNR049C, strain mso1, hits give low values): 0.998
normalized growth (locus YNR052C, strain pop2, hits give low values): 1.01
normalized growth (locus YOL006C, strain TOP1, hits give low values): 1.03
normalized growth (locus YOL012C, strain htz1): 0.939
normalized growth (locus YOL147C, strain pex11, hits give low values): 1
normalized growth (locus YOR001W, strain rrp6, hits give low values): 1.03
normalized growth (locus YOR061W, strain CKA2, hits give low values): 1.01
normalized growth (locus YOR069W, strain VPS5, hits give low values): 0.994
normalized growth (locus YOR070C, strain gyp1, hits give low values): 0.999
normalized growth (locus YOR080W, strain dia2, hits give low values): 1.01
normalized growth (locus YOR083W, strain WHI5, hits give low values): 0.97
normalized growth (locus YOR106W, strain vam3, hits give low values): 0.877
normalized growth (locus YOR136W, strain idh2, hits give low values): 0.99
normalized growth (locus YOR144C, strain elg1, hits give low values): 1.01
normalized growth (locus YOR184W, strain ser1, hits give low values): 1
normalized growth (locus YOR231W, strain MKK1, hits give low values): 1.05
normalized growth (locus YOR265W, strain rbl2, hits give low values): 1.01
normalized growth (locus YOR270C, strain vph1, hits give low values): 1
normalized growth (locus YOR290C, strain snf2, hits give low values): 0.959
normalized growth (locus YOR316C, strain cot1, hits give low values): 0.999
normalized growth (locus YPL051W, strain arl3, hits give low values): 0.971
normalized growth (locus YPL078C, strain atp4, hits give low values): 0.941
normalized growth (locus YPL106C, strain sse1, hits give low values): 0.999
normalized growth (locus YPL240C, strain hsp82, hits give low values): 1
normalized growth (locus YPL256C, strain CLN2, hits give low values): 1.09
normalized growth (locus YPR119W, strain clb2, hits give low values): 1
normalized growth (locus YPR141C, strain kar3, hits give low values): 0.994
normalized growth (locus YPR163C, strain tif3, hits give low values): 0.998
normalized growth (locus YPR167C, strain met16, hits give low values): 0.991
normalized growth (strain wtn01, hits give low values): 0.975
